Abeta rescue = qHTS for compounds that reverse cellular toxicity of Amyloid beta (A-beta) peptide in yeast: Primary Screen | yeast expressing A-beta42, growth rescue, OD600, 48 h; response scale: 0% DMSO, 100% iron-clioquinol control | Potency, µM (titrated, usually from 46.1 µM), most hits filed as activators | actives 0.063% (n = 410,000) | AID 1347071, 2019; further: potency means the concentration at half of the fitted maximal effect; nearly all actives have a fitted effect of over 55% in size
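Yeast growth medium received pinned compounds, then yeast cells expressing toxic A-beta were added; plates incubated at 30 C for 48 hr. Growth read as absorbance at 600 nm, normalized to DMSO and equimolar FeCl3 plus clioquinol controls.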
aSyn rescue = qHTS of alpha-syn Inhibitors; Potency, µM (highest dose often 46.1 µM), for inactives: top-dose growth rescue (activation), hits mostly activators; AID 652106, 2013; actives 0.14% (n = 370,000); Yeast expressing alpha-synuclein, growth rescue, BacTiter-Glo, 24 h; further: potency means the concentration at half of the fitted maximal effect; % of control where 0% means no effect; nearly all actives have a fitted effect of over 65% in size
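Screening used galactose-induced yeast with toxic alpha-synuclein levels, exposed to compound for 24 hr at 30 deg C. Cell growth, read with BacTiter-Glo luminescence, gave the measured signal.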
mIDH1 inhibitor = qHTS for Inhibitors of mutant isocitrate dehydrogenase 1 (IDH1): qHTS; actives 0.093% (n = 390,000); Potency, µM (top dose mostly 76.6 µM), for the others: at the top dose activity change, negative = inhibition, actives largely listed as inhibitors; Isocitrate dehydrogenase [NADP] cytoplasmic (Homo sapiens), O75874; IDH1-R132H enzyme, NADPH consumption, diaphorase/resazurin fluorescence; AID 602179, 2012; further: potency means the concentration at half of the fitted maximal effect; on the % scale 0 is the no-effect control and ±100 the full control effect; nearly all actives have a fitted effect of over 65% in size
Target sequence (O75874 whole entry R132H, stated change not applied): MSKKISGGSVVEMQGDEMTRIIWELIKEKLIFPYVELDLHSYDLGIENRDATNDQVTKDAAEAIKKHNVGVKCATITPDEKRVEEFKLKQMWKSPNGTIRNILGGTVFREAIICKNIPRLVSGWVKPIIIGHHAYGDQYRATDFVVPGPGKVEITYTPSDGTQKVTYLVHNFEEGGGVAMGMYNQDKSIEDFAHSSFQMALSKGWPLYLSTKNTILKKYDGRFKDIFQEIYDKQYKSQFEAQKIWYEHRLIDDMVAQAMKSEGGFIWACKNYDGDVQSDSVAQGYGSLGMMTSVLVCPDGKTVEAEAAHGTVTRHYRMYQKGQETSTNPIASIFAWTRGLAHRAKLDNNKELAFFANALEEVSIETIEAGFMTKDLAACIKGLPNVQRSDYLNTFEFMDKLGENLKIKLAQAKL
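IDH1-R132H (0.5 ug/mL dispensed) in pH 7.5 Tris buffer was preincubated 30 min with compound, then given a substrate mix of 0.016 mM NADPH and 2 mM alpha-KG for 80 min at room temperature; remaining NADPH was read by diaphorase/resazurin fluorescence.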
LDHA block = qHTS assay for inhibitors of human lactate dehydrogenase; actives 0.15% (n = 480,000); AID 1347041, 2019; purified LDHA, NADH/diaphorase-resazurin fluorescence; hits give low values; L-lactate dehydrogenase A chain (Homo sapiens), P00338; activity change, % (values are at about 110 or 230 µM); in the data active means activity change below about -30%; inconclusive means mostly about -25% to -30%;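 further: plate controls were DMSO wells for no effect and wells without enzyme for full effect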
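Remaining NADH was detected by diaphorase (0.133 mg/mL) converting 37 µM resazurin to fluorescent resorufin, read at 0 and 20 minutes. The preceding 5-minute room-temperature reaction used 2 nM LDHA, 0.2 mM sodium pyruvate and 0.06 mM NADH at pH 7.4.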
TDP-43 yeast inh = qHTS of TDP-43 Inhibitors; actives 1.8% (n = 410,000); Potency, µM (top dose mostly 46.1 µM), for the others: at the top dose growth rescue (activation), usual class: activators; TDP-43 expressing yeast growth rescue, BacTiter-Glo, 24 h; further: potency means the concentration at half of the fitted maximal effect; % of control where 0% means no effect; nearly all actives have a fitted effect of over 50% in size
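Cell-based yeast growth screen: TDP-43 expression induced in galactose, inoculum OD600=0.02 after raffinose pregrowth to mid-log. Read-out BacTiter-Glo luminescence at 24 hr, 30 deg C; inhibition of toxicity seen as signal increase.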
FUS suppressor = qHTS for Suppressors of FUS Proteinopathy: Primary screen using FUS-linked yeast assay; Potency, µM (doses to about 76.6 µM), usual class: activators; actives 0.24% (n = 390,000); S. cerevisiae FUS-expressing, growth rescue, OD600, 24 h;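 further: potency means the concentration at half of the fitted maximal effect; plate controls were DMSO vehicle for no effect and reference control for full effect; nearly all actives have a fitted effect of over 55% in size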
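Restored growth of FUS-toxic S. cerevisiae, read as 600 nm absorbance after 24 h at 30C in galactose medium (starting OD 0.005). Controls CP55940 and DMSO.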
Starred values were filed as active, the others as inactive; i = inactive; ? = inconclusive; / = no result given; [ ] = remark or other dose. The list is not random: actives were taken first. Their share in the collection is about 2%. Unless noted, the call rests on the fitted dose curve; in most records, active means well fitted curve in the direction sought with a large enough effect; inconclusive means small, poorly fitted or top-dose-only effect, or another doubt; inactive means no such curve, though single readings can be large; an effect the other way counts as inactive or inconclusive.

SMILES	Abeta rescue	aSyn rescue	mIDH1 inhibitor	LDHA block	TDP-43 yeast inh	FUS suppressor
CC(=O)c1cccc(NC(=O)c2cccc3c(-c4cccnc4)coc23)c1	i	1%	/	-4	?	i
Nc1nc(Cl)nc2c1ncn2[C@@H]1O[C@H](COP(=O)(O)OP(=O)(O)OP(=O)(O)O)[C@@H](O)[C@H]1O	/	21µM*	/	/	/	/
Cn1c(-c2ccccc2)c(C(=O)CC#N)c2ccccc21	i	3%	-1%	-14	-8%[0.397 µM]	i
Cc1n[nH]c(=O)c2c(NC(=O)CSc3nnc(C4CC4)n3-c3ccccc3)oc(C)c12	/	/	/	15	/	/
O=C(c1ccco1)n1nc(NCc2ccccc2)nc1NCc1ccccc1	i	-3%	4%	-8	10µM*	i
CC(=C/c1ccccc1)/C=C1/Cc2ccccc2C1=O	/	/	/	31	/	/
Cc1cccc([N+](=O)[O-])c1NC(=O)COc1ncnc2ccccc12	/	/	/	3	/	/
O=C(Cc1ccc(S(=O)(=O)N2CCOCC2)s1)Nc1ccc2c(c1)CCC2	i	4%	3%	0	2%	i
Cc1cccc(C2C=C(c3ccc(F)cc3)Nc3nc4ccccc4n32)c1 (stereo not given)	i	/	?	-1	32µM*	i
NC(N)=NC(N)=Nc1ccc(O)cc1	i	4%	13%	-8	18%	i
COc1ccc(NC(=O)COc2ccc3c(C)cc(=O)oc3c2C)cc1	/	/	/	-1	/	/
COc1ccc(NC(=O)c2cccc(Oc3ccccc3)c2)cn1	i	10%	6%	-5	11µM*	i
O=C(/C=C/c1ccccc1)NNC(=S)NCc1ccccc1	/	/	/	7	/	/
Fc1ccccc1N=C1NN=C(c2ccccc2)CS1	i	-19%	-26%	0	?	i
N=C1SCC(=O)N1c1ncc(Cc2ccccc2Cl)s1	i	11%	-4%	-8	?	i
CC1CCCN(c2ncnc3c2cnn3-c2ccc(Cl)cc2)C1 (stereo not given)	i	-1%	3%	0	14µM*	i
Cc1ccc(NC(=O)Cn2nc(-c3cccs3)oc2=O)cc1C	/	/	/	-8	/	/
c1ccc(-c2cc(CSc3nc4ccccc4[nH]3)on2)cc1	i	3%	8%	1	20µM*	i
c1ccc(-c2cc3nc(NCc4cccs4)ccn3n2)cc1	?	10%	/	-2	?	i
COc1ccc(CNC(=O)c2cccc3c(-c4cccnc4)coc23)cc1OC	i	15%	/	-1	23%	i
CCOc1ccc(NC(=S)N(CCc2c(C)[nH]c3ccc(C)cc23)Cc2ccco2)cc1	i	1%	5%	-2	4%	25µM*
COc1cc(-c2cc3nc(NCc4cccs4)ccn3n2)cc(OC)c1OC	i	-22%	/	10	35µM*	i
CCOC(=O)CSc1nnc(CNc2ccc(Cl)cc2)n1Cc1ccccc1	i	?	3%	-7	14µM*	i
CC(C)(C)c1n[nH]c(=S)n(/N=C/c2cccs2)c1=O	i	-14%	6%	-8	25%	i
CC(C(=O)Nc1ccc(F)c(F)c1)N1CCN(C)CC1 (stereo not given)	i	-4%	-6%	-30*	0%	i
SMILES	Abeta rescue	aSyn rescue	mIDH1 inhibitor	LDHA block	TDP-43 yeast inh	FUS suppressor
CCOC(=O)c1sc(N2C(=O)C(O)=C(C(=O)c3ccco3)C2c2ccco2)nc1C (stereo not given)	i	6%	8%	9	-15%	28µM*
Cc1ccc(NC(=S)c2nc3ccccc3[nH]2)c(C)c1	?	-4%	9%	-6	18µM*	i
NC(=S)N/N=C/c1ccc(-c2cc(Cl)c(Cl)cc2Cl)o1	13µM*	23%	0%	-4	4%	i
CC(C)N1CC2(CC(c3ccccc3F)=NO2)CN1C(=O)c1ccco1 (stereo not given)	i	2%	-3%	-15	19%	i
COc1ccc(NC(=O)c2cc(-c3cc(F)ccc3OCC3CCCO3)n[nH]2)c(C)c1 (stereo not given)	i	-11%	/	-6	13µM*	?
Cc1cccc2sc(N3CCN(C(=O)CS(=O)(=O)c4ccc(F)cc4)CC3)nc12	i	/	-1%	4	13µM*	i
Cc1cccc(C)c1NC(=O)N1CCN(c2nc3ccccc3s2)CC1	i	0%	-4%	1	?	i
Cc1nc(C(=O)Nc2cc(F)cc(Cl)c2)sc1C1(C)CC(c2ccccc2)=NO1 (stereo not given)	i	1%	14%	-2	13µM*	?
Cc1ccc(C)c(C(=O)CN2C(=O)NC3(CCCCCCC3)C2=O)c1	i	8%	0%	-2	-12%	i
Cc1ccc(-n2c(C)nc3c(cnn3-c3ccc(C)c(C)c3)c2=O)cc1C	i	6%	-3%	1	?	i
Oc1ccc2[nH]cc(CCNC(c3ccccc3)(c3ccccc3)c3ccccc3)c2c1	/	/	/	5	/	/
CCc1ccc(NC(=O)CSc2nccn2-c2cccc(C)c2C)cc1	i	?	0%	2	32µM*	i
Cc1ccc(C(=O)NC(=S)NCc2ccccc2)cc1	?	-9%	0%	-11	16µM*	i
COc1ccccc1NC(=O)C(C)OC(=O)c1ccc2ccccc2n1 (stereo not given)	/	/	/	5	/	/
O=S(=O)(c1ccc(-c2csc(Nc3ccc(F)cc3)n2)cc1)N1CCCCC1	/	/	/	-2	/	/
CCCCCCCNC1=CC(=O)CC(c2ccccc2)C1 (stereo not given)	i	17%	-2%	3	20µM*	i
C=CC[N+](C)(C)CC(=O)OC1CC2CCC1(C)C2(C)C (stereo not given)	/	/	/	-11	/	/
O=c1c(Sc2ccccc2)c(C(F)(F)F)[nH]n1-c1ccccc1	i	/	0%	0	14µM*	i
O=C(CC1C(=O)OCCN1Cc1ccccc1)Nc1ccc(F)cc1 (stereo not given)	i	/	-2%	0	13µM*	i
O=C(Nc1ccc2c(c1)OCO2)c1cc(C2CCCN(C(=O)C3CCCCC3)C2)on1 (stereo not given)	i	3%	/	-2	35µM*	i
CC(C)(C)NC(=S)Nc1ccc(Br)cc1	i	-18%	2%	-4	16µM*	i

Screening results from PubChem.
